A short description of experiment [1]: TOX21_p53_BLA_p2_viability: Viability Assessment in the Tox21 HCT-116 p53 Agonism Beta-lactamase Assay, Phase 2 (AID 2283591).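 Also: compound exposure lasted 16 h at 37 °C; actives lower the ATP signal meaning cytotoxicity.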 The method in brief: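 HCT116 p53-bla cells, 4000/well, dosed after 5 h plating (217-fold dilution of DMSO stocks) and incubated 16 h at 37C. Viability taken as cellular ATP by CellTiter-Glo luminescence after 30 min RT; signal loss marks cytotoxicity.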

The target of experiment [2] is Cellular tumor antigen p53 (Homo sapiens) (UniProt P04637). The experiment in a line: TOX21_p53_BLA_p2_ratio: Tox21 HCT-116 p53 Agonism Beta-lactamase Assay, Ratio, Phase 2 (AID 2283592). Put shortly:
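Cleaved-to-uncleaved substrate ratio (460 vs 530 nm) measured in HCT116 cells with an inducible beta-lactamase reporter linked to p53 activity. Compounds incubated 16 h at 37C before 2 h room-temperature CCF4-AM loading.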

For experiment [3] the target is unchanged. The experiment in a line: TOX21_p53_BLA_p3_ratio: Tox21 HCT-116 p53 Agonism Beta-lactamase Assay, Ratio, Phase 3 (AID 2283596). Put shortly: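 Cells were seeded at 4000/well, rested 5 h at 37C, then dosed with DMSO compound solutions (217-fold dilution) for 16 h. CCF4-AM substrate was loaded for 2 h at room temperature, and the 460/530 nm emission ratio was fitted for gain of signal versus DMSO.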

For experiment [4] the target is unchanged. Description: TOX21_p53_BLA_p5_ratio: Tox21 HCT-116 p53 Agonism Beta-lactamase Assay, Ratio, Phase 5 (AID 2283599). The method in brief: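 HCT-116 p53-bla cells (4000/well) plated 5 h, dosed with compound (217-fold DMSO dilution) for 16 h at 37 C; CCF4-AM substrate 2 h at room temperature. Activity is the 460/530 nm emission ratio (405 nm excitation), fitted in gain-of-signal direction versus DMSO.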

Experiment [5] is described as follows: TOX21_p53_BLA_p5_viability: Viability Assessment in the Tox21 HCT-116 p53 Agonism Beta-lactamase Assay, Phase 5 (AID 2283600). The method in brief:
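Viability is taken from cellular ATP content, measured by luciferase luminescence in the same wells after the beta-lactamase ratio read. Cells are seeded at 4000 per well and exposed to DMSO-dissolved compounds, diluted 217-fold, for 16 h.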

Experiment [6] has as its target Cellular tumor antigen p53 (Homo sapiens) (UniProt P04637). The experiment in a line: TOX21_p53_BLA_p4_ratio: Tox21 HCT-116 p53 Agonism Beta-lactamase Assay, Ratio, Phase 4 (AID 2283601). Put shortly:
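HCT-116 p53 beta-lactamase reporter cells (4000/well) preincubated 5 h, then compound (217-fold dilution of DMSO stock) for 16 h at 37C. CCF4-AM substrate added 2 h at room temperature; 460/530 nm emission ratio fitted upward versus DMSO.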

Experiment [7] deals with PGR (gene 5241) (UniProt P06401). Description: TOX21_PR_BLA_Followup_Antagonist_ratio: Tox21 HEK293 Progesterone Receptor (PR) Antagonism Beta-lactamase Follow-Up Assay, Ratio (AID 2283934).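 Also: PR-UAS-bla HEK293T cells stimulated with 1 nM R5020 agonist for 16 hr.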 The method in brief: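 Measured in PR-UAS-bla HEK293T cells co-treated with compound and 1 nM promegestone for 16 hr; beta-lactamase ratio read after 2 h FRET substrate loading, with parallel CellTiter-Glo cytotoxicity.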
Chain of PGR (gene 5241) (P06401 whole entry, looked up): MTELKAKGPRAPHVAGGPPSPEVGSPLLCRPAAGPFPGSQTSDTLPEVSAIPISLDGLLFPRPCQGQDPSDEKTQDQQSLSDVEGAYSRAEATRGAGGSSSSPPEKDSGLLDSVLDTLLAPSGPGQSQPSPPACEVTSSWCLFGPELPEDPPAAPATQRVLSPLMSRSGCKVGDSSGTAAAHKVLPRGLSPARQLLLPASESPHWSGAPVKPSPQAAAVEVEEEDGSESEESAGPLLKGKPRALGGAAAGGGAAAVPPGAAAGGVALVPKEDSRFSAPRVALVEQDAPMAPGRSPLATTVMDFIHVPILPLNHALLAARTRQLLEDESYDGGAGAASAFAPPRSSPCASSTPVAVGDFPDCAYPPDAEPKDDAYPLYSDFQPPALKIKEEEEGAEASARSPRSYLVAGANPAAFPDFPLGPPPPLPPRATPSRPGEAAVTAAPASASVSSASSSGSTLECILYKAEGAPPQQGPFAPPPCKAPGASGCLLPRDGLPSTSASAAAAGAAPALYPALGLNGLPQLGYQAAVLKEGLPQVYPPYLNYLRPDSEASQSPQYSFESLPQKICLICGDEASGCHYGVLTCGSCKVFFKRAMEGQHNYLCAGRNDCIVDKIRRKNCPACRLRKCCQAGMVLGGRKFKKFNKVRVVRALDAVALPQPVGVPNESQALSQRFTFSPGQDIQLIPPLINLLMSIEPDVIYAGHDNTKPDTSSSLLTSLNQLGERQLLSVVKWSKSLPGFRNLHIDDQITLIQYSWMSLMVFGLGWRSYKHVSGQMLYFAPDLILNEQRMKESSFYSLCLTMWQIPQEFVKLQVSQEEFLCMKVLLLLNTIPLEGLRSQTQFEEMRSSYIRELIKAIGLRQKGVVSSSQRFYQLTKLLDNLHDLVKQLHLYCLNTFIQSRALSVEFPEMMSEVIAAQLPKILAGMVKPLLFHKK

Experiment [8] can be described thus: TOX21_PR_BLA_Followup_Agonist_viability: Viability Assessment in the Tox21 HEK293 Progesterone Receptor (PR) Agonism Beta-lactamase Follow-Up Assay (AID 2283935).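 Also: signal loss means lower viability so actives are cytotoxic.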 Put shortly:
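Viability is read as CellTiter-Glo luminescence, where loss of signal indicates cytotoxicity. The cells are PR-UAS-bla HEK293T given compounds for 16 hr at 37C and 5% CO2, in the same wells used for the bla readout.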

Experiment [9] deals with PGR (gene 5241) (UniProt P06401). The experiment in a line: TOX21_PR_LUC_Followup_Antagonist: Tox21 HEK293 Progesterone Receptor (PR) Antagonism Luciferase Follow-Up Assay (AID 2283938).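 Also: curve fitted upward as signal gain over DMSO baseline despite antagonist label.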 The method in brief:
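A follow-up to the PR bla screen using HEK293-PR-A-luc cells, multiplexed with cell viability to flag cytotoxicity. Reporter luminescence after 16 h compound exposure was analysed relative to DMSO.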

Experiment [10] is described as follows: TOX21_PR_LUC_Followup_Antagonist_viability: Viability Assessment in the Tox21 HEK293 Progesterone Receptor (PR) Antagonism Luciferase Follow-Up Assay (AID 2283940). The method in brief:
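Loss of CellTiter-Glo ATP signal indicates cytotoxicity in HEK293-PR-A-luc cells grown in 10% charcoal-stripped FBS medium, seeded 3,000 per well and incubated 16 h with compound at 37C.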

Experiment [11] can be described thus: TOX21_PR_LUC_Followup_Agonist_viability: Viability Assessment in the Tox21 HEK293 Progesterone Receptor (PR) Agonism Luciferase Follow-Up Assay (AID 2283941).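 Also: loss of signal means cytotoxicity so actives lower viability.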 Put shortly: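 Seeding: HEK293-PR-A-luc, 3,000 cells/well, 5 h at 37C. Treatment: compound in DMSO, 16 h, 37C. Read: CellTiter-Glo ATP luminescence, signal loss taken as lower viability.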
A short description of experiment [12]: CCTE_Harrill_HTTr_Viability_MCF7: CCTE's 6-hour Cell Viability Assessment for the High-Throughput Transcriptomics (HTTr) Platform, in MCF-7 cells cultured in DMEM + 10% fetal bovine serum, Harrill Lab (AID 2284010; active = hit-call score of the fitted dose curve at least 0.9, where 1 is the maximum; inactive = score below 0.9). Put shortly:
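Eight-point concentration series, six-hour exposure. Propidium iodide exclusion imaged to assess membrane integrity as a cytotoxicity readout; bidirectional fitting was done with DMSO as negative control and activity baseline.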

Experiment [13] is described as follows: CCTE_Harrill_HTTr_Apoptosis_MCF7: CCTE's 6-hour Apoptosis Assessment for the High-Throughput Transcriptomics (HTTr) Platform, in MCF-7 cells cultured in DMEM + 10% fetal bovine serum, Harrill Lab (AID 2284011; active = hit-call score of the fitted dose curve at least 0.9, where 1 is the maximum; inactive = score below 0.9). The method in brief: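 Cells are dosed with test chemicals at eight concentrations and imaged 6 hours later for caspase-3/7 activity using a green fluorogenic detection reagent. Activity is fitted in both directions against DMSO controls.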

Experiment [14] can be described thus: CCTE_Harrill_HTTr_CellCount_MCF7: CCTE's Cell Proliferation Assessment for the High-Throughput Transcriptomics (HTTr) Platform, Harrill Lab (AID 2284012).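 Also: count of Hoechst-stained nuclei per well by high-content imaging in MCF-7 cells; cells exposed to compound for six hours; intended direction is loss of nuclei count meaning fewer cells.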 The method in brief:
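For this full-screen endpoint, MCF-7 cultures received eight compound dilutions for six hours. Well nuclei counts from Hoechst imaging were analyzed relative to DMSO.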

Structures are written as SMILES. Inconclusive results are not listed. Calls of active or inactive are those of the source. The calls were made as follows, unless noted: active = hit-call score of the fitted dose curve at least 0.9, where 1 is the maximum; inconclusive = response in the unintended direction; inactive = score below 0.9.

Chain of Cellular tumor antigen p53 (Homo sapiens) (P04637 whole entry, looked up): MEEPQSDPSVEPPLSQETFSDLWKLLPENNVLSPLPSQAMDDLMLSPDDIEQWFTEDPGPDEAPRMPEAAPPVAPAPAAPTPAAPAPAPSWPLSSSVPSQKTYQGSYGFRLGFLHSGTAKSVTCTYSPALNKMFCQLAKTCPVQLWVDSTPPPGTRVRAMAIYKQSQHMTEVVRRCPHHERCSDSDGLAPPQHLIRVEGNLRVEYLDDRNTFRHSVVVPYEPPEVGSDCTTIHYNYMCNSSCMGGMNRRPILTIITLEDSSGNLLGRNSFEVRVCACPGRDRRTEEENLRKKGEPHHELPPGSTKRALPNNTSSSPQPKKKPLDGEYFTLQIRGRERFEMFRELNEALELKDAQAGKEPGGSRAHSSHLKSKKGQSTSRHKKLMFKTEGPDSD

Take `CCC1OCC(COc2ccc(Oc3ccccc3)cc2)O1` (stereo not drawn): the call in [1], in [2], in experiment [3], in experiment [4], in [5] and in experiment [6] was inactive.
Consider `CC1CCc2cc(F)cc3c(=O)c(C(=O)O)cn1c23` (stereo not drawn), for which the outcome in experiment [1], in [2], in experiment [3], in experiment [4], in experiment [5] and in experiment [6] was inactive.
Regarding `CC1=C(/C=C/C(C)=C/C=C/C(C)=C/C=C/C=C(C)/C=C/C=C(C)/C=C/C2=C(C)CCCC2(C)C)C(C)(C)CCC1`, the call in experiment [1], in [2], in [3], in [4], in experiment [5] and in [6] was inactive.
Regarding `O=C(O)CNC(=O)c1ccc([N+](=O)[O-])cc1`, the outcome in [1], in experiment [2], in [3], in experiment [4], in [5] and in [6] was inactive.
In the case of `O=Cc1ccc(Cl)cc1`, the outcome in [1], in experiment [2], in [3], in [4], in experiment [5] and in [6] was inactive.
`CC12CCC(C1)C(C)(C)C2=O` (stereo not drawn): the result in experiment [1], in experiment [2], in experiment [3], in [4] and in experiment [6] was inactive.
Regarding `CC1(C)CCC(C)(C)c2cc(NC(=O)c3ccc(C(=O)O)cc3)ccc21`, the AC50 was 36.6 µM (active) in experiment [1]; 39.1 µM (active) in experiment [3]; 44.2 µM (active) in experiment [4]; 43.5 µM (active) in [5]; 44.7 µM (active) in [6]. Besides, the outcome (in experiment [2]; with PGR (gene 5241) [7]; in experiment [8]; with PGR (gene 5241) [9]; in [10]; in [11]) was inactive.
As to `OCCCC1CCCCC1`, the result in [1], in [2], in [3], in experiment [4], in experiment [5] and in experiment [12] was inactive. Besides, the result in [13] and in experiment [14] was inactive.
`NCCCNCCCCNC(=O)C(O)NC(=O)CCCCCCN=C(N)N` (stereo not drawn): the outcome in [1], in experiment [2], in [3], in experiment [4], in experiment [5] and in [6] was inactive.
Regarding `FC(F)(F)C(F)(F)C(F)(F)C(F)(F)C(F)(F)F`, the outcome in experiment [1], in experiment [2], in [3], in experiment [4] and in [6] was inactive.
For the molecule `C=C(C)C1CC=C(C)C(O)C1` (stereo not drawn), the call in experiment [1], in experiment [2], in [3], in experiment [4], in experiment [5] and in experiment [6] was inactive.
On to `NCCO/C=C/[C@H](N)C(=O)O`, for which the molecule was called inactive in experiment [1], in experiment [2], in [3], in [4], in experiment [5] and in experiment [6].
Regarding `C[C@@H]1CN(c2c(F)c(N)c3c(=O)c(C(=O)O)cn(C4CC4)c3c2F)C[C@H](C)N1`, the molecule was classed as inactive in experiment [1], in experiment [2], in experiment [3], in [4], in [5] and in experiment [6]. Besides, the result in [12], in experiment [13] and in experiment [14] was inactive.
On to `NS(=O)(=O)c1cc2c(cc1Cl)NC=NS2(=O)=O`, for which the result in experiment [1], in [2], in experiment [3], in experiment [4], in experiment [5] and in experiment [6] was inactive.
As to `CC1CCC(NC(=O)N(CCCl)N=O)CC1` (stereo not drawn), the outcome in experiment [1], in experiment [2], in experiment [3], in [4], in experiment [5] and in [6] was inactive.

Values taken from PubChem BioAssay (EPA / NIEHS).
